From PubChem
Hits are enriched below; roughly 10% of the tested compounds scored in any of these assays.
G9a block: inhibitors of human histone lysine methyltransferase G9a | G9a H3K9 monomethylation, AlphaScreen, 2 h | Q96KQ7 | AID 504332 | 8.8% of 350,000 active | Potency, µM (highest dose often 102 µM), inactives show top-dose activity, negative = inhibition, hits mostly inhibitors; further: potency means the concentration at half of the fitted maximal effect; on the % scale 0 is the no-effect control and ±100 the full control effect; nearly all actives have a fitted effect of over 75% in size
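G9a (20 nM) preincubated 15 min RT with compounds, then 500 nM biotinylated H3K9 peptide and 20 uM SAM added; 2 h RT reaction. Monomethyl-H3K9 product detected by AlphaScreen with anti-H3K9me1 antibody, streptavidin donor and anti-rabbit IgG acceptor beads.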
BAZ2B inh: blocks human BAZ2B; AlphaScreen BAZ2B-H3K14Ac peptide displacement; 4.4% of 360,000 active; Potency, µM (series often up to 114 µM), for the others: at the top dose activity change, negative = inhibition, usual class: inhibitors; Q9UIF8; AID 504333; further: potency means the concentration at half of the fitted maximal effect; on the % scale 0 is the no-effect control and ±100 the full control effect; nearly all actives have a fitted effect of over 60% in size
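Complex of BAZ2B and biotin-H3K14Ac (50 nM apiece) forms over 30 min at RT, then faces library compounds up to 110 uM for another 30 min; AlphaScreen beads added, 20 min dark incubation, luminescence read.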
CtBP-E1A inh: blocks the CtBP interaction with E1A; 0.49% of 340,000 active; AID 651724; activity change, % (no concentration beside the values); AlphaScreen GST-E1A/His-CtBP binding, 1536-well; stronger effect = lower value; in the data active means activity change below about -65%; inconclusive means mostly about -30% to -63%; further: on the % scale 0 is the no-effect control and ±100 the full control effect
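Protein mix (5X: 125 nM each GST-E1A, His-CtBP) was incubated with pinned compound 2 h at 37 deg C in dark, in 50 mM Tris pH 8.0 buffer with 300 mM NaCl. Glutathione donor and nickel acceptor beads followed; AlphaScreen signal read after 1 h.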
HP1b binding inh: HP1-beta chromodomain-methylated histone interaction inhibition; P83916; AlphaScreen HP1-beta / biotin-H3K9me3 peptide binding; Potency, µM (highest dose often 114 µM), without a hit: at the top dose activity change, negative = inhibition, actives largely listed as inhibitors; 0.56% of 390,000 active; AID 540317; further: potency means the concentration at half of the fitted maximal effect; nearly all actives have a fitted effect of over 70% in size
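Compound inhibition of the preformed complex between 50 nM HP1-beta and 50 nM biotinylated H3K9me3 peptide was read by AlphaScreen. Buffer was PBS pH 7.4 with 0.01% Tween-20. Incubations ran 30 min at room temperature, with 10 ug/mL donor/acceptor beads.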
Six1-Eya2 blk: Six1/Eya2 interaction inhibition; activity change, % (no concentration beside the values); 0.56% of 360,000 active; Q15475+O00167; AlphaScreen GST-Six1/His-Eya2 binding, biochemical; stronger effect = lower value; in the data active means activity change below about -65%; inconclusive means mostly about -30% to -63%; further: on the % scale 0 is the no-effect control and ±100 the full control effect
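Compounds are tested against tagged Six1 and Eya2 proteins bridged by glutathione donor and nickel acceptor beads; after a one-hour incubation at 37 °C without light, AlphaScreen emission is recorded.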
JMJD2A Tudor: inhibitors of human JMJD2A Tudor domain; 4.4% of 390,000 active; O75164; AID 504339; Potency, µM (titrated, usually from 114 µM), for inactives: top-dose activity change, negative = inhibition, most hits filed as inhibitors; AlphaScreen JMJD2A-Tudor / H3K4me3 peptide binding; further: potency means the concentration at half of the fitted maximal effect; on the % scale 0 is the no-effect control and ±100 the full control effect; nearly all actives have a fitted effect of over 50% in size
Starred values were filed as active, the others as inactive; ? = inconclusive; . = no result given; [ ] = remark or other dose. Unless noted, the call rests on the fitted dose curve; in most records, active means well fitted inhibition curve with a large enough effect; inconclusive means small, poorly fitted or top-dose-only effect; inactive means no such curve, though single readings can be large or run the other way.

SMILES	G9a block	BAZ2B inh	CtBP-E1A inh	HP1b binding inh	Six1-Eya2 blk	JMJD2A Tudor
COC(=O)c1ccc(CNC(=O)c2nc(Cn3nc(C)c(Br)c3C)no2)cc1	-3%[59 µM]	-20%	.	40%	.	-11%
COCC1CCN(C(=O)c2cc(COc3ccc4ncccc4c3)on2)CC1	.	-1%	-1	0%	1	16µM*
CN(C(=O)COC(=O)C1CCN(S(=O)(=O)c2c(Cl)cccc2Cl)CC1)c1ccccc1	-50%	-6%	-9	2%	-2	-15%
O=C(OCC(=O)c1cccs1)c1ccccc1	?	-34%	10	46%	9	-4%
Cc1nn(-c2ccc(N3CCCCC3)nn2)c(C)c1CCC(=O)NCc1ccccc1	-3%[59 µM]	-28%	.	35%	.	-18%
NC(=O)c1c(NC(=O)CN2C(=O)CCC2=O)sc2c1CCCCC2	16µM*	-2%	2	-3%	-2	-12%
O=C(COC(=O)c1cc(S(=O)(=O)N2CCOCC2)ccc1Cl)NCc1ccco1	7%[0.501 µM]	-1%	5	33%	0	-10%
COc1ccc(N2CCN(C(=O)c3ccc(CS(=O)c4cccc(C)c4)o3)CC2)cc1 (centres undefined)	56µM*	?	-2	22%	-5	-22%
CC1=CC(C)(C)NC(=S)N1c1ccc(C)c(C)c1	13%[59 µM]	-16%	-12	19%	-3	-15%
CCN(CC)CCC(c1ccc(N(C)C)cc1)c1c(OC)cc(OC)c2c1OC(=O)CC2c1ccc(OC)cc1 (centres undefined)	.	.	.	?	.	16µM*
COc1ccc2c(CC(=O)OCC(=O)Nc3cc(C)c(C)cc3[N+](=O)[O-])coc2c1	20µM*	?	2	?	-29	?
CNCCOc1ccc(Cl)c(Cl)c1	40µM*	-33%	-19	?	0	3.2µM*
CCOc1ccc(CN(C(=O)c2cc(=O)c3cc(Cl)ccc3o2)C2CCS(=O)(=O)C2)cc1 (centres undefined)	5%[59 µM]	15%	.	51%	.	-12%
Cc1ccc(C(=O)NCC(c2ccco2)N2CCc3ccccc32)cc1 (centres undefined)	50µM*	?	-6	-23%	-13	?
N#CC1=C(N)C(C#N)(C#N)[C@H](c2c(F)cccc2F)[C@H]2CC3(CC=C12)OCCO3	50µM*	-14%	-7	31%	-14	-15%
COc1cc(S(=O)(=O)NCCc2c(C)[nH]c3ccccc23)c(C)cc1C	?	35µM*	.	?	.	28µM*
COc1ccc(C(=O)NNC(=O)C(=O)N2CCCCC2)cc1OC	?	-5%	2	19%	9	25µM*
COc1cc(O)c(C(CCN2CCN(c3ccccc3)CC2)c2ccc(N(C)C)cc2)c(OC)c1 (centres undefined)	?	7.9µM*	-70*	20µM*	-78*	10µM*
CCOc1ccc(-c2c(C)nn3c(C)c(C(=O)NCC(C)c4ccccc4)cnc23)cc1OCC (centres undefined)	0%[59 µM]	?	.	?	.	-32%
CC1=C(c2ccc(C)cc2)S(=O)(=O)NC1=NCc1cccc(F)c1	-44%[59 µM]	?	.	9%	.	-27%
Cc1ccccc1NC(=O)CSc1c(C(C)C)cnc2c1c(=O)n(C)c(=O)n2C	14%[59 µM]	3%	.	19%[57 µM]	.	-13%
Cc1ccc(-c2nc(S(=O)(=O)c3ccc(C)cc3)c(SCC(=O)Nc3ccc(F)cc3)o2)cc1	-27%[59 µM]	-25%	.	22%	.	3%
COc1cn(CC(=O)Nc2c(C)cc(C)cc2C)c(CN2CCCCC2)cc1=O	5%[59 µM]	-1%	.	14%	.	-16%
